ugtP null kill = compounds lethal to S. aureus RN4220 ugtP deletion mutant | 0.54% of 330,000 active | OD600 growth, 16 h | AID 1259309 | growth inhibition, % (test concentration not listed); in the data active = growth inhibition above about 68%;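 also: plate controls were untreated wells for no effect and antibiotic for full effect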
VHR inh abs = inhibitors of human VHR1 phosphatase (DUSP3) | recombinant VHR phosphatase, pNPP absorbance | 0.52% of 290,000 active | P51452 | inhibition, % at 13.3 µM | AID 1654; in the data active = inhibition above about 50%
Target sequence (P51452 whole entry, looked up): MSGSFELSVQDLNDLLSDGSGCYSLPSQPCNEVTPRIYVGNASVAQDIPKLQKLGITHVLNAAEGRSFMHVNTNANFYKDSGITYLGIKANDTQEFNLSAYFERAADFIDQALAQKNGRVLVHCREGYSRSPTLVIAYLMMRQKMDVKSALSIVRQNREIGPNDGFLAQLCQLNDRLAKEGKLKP
PfHsp40 yeast = rescue of PfHsp40-mediated yeast toxicity; S. cerevisiae expressing PfHsp40, growth rescue, ATP luminescence; growth rescue, % at 12.5 µM; AID 504582; 0.68% of 340,000 active; in the data active = growth rescue above about 28%, passing the limit was not always enough; inconclusive = no clear call, values can overlap the other calls;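 also: yeast W303a lacking pdr1 and pdr3 grown in galactose medium; growth measured after three days at 30 °C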
Sa RN4220 lethal = S. aureus RN4220 growth inhibition; inhibition, % (concentration not given with the values); OD600, 16 h; 0.33% of 330,000 active; AID 1259311; in the data active = inhibition above about 85%;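 also: plate controls were untreated cells for no effect and reference antibiotic for full effect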
PrPC TRFRET = cell surface PrPC inhibition, primary TR-FRET screen | P04156 | TR-FRET read-out | 0.43% of 370,000 active | AID 720596 | inhibition, % at 13.8 µM; in the data active = inhibition above about 24%; also: 0% = median of the test wells and 100% = reference compound wells
* marks the source's active call; other numbers are inactive results; ? = inconclusive; nt = not tested or not shown. Sampled rows, rich in hits. Any-hit rate of the full collection: about 1.8%.

SMILES	ugtP null kill	VHR inh abs	PfHsp40 yeast	Sa RN4220 lethal	PrPC TRFRET
O=C(N/N=C/C(Cl)=C/c1ccc([N+](=O)[O-])cc1)C(=O)Nc1ccccc1C(=O)O	nt	-2.8	1.5	nt	0.8
CN(Cc1ccccc1F)c1ncnc2sccc12	0.8	34.4	-0.4	4.9	3.9
CCCCN(CC)c1nc(-c2ccncc2)nc2ccccc12	-15.5	-5.8	0.9	-9.2	-6.0
O=C(NN=Cc1ccc(-c2cccc(C(F)(F)F)c2)o1)c1ccccc1Br	90.1*	nt	nt	10.8	nt
O=C(CSc1nc2cc(Cl)ccc2o1)NC1CC1	1.0	nt	0.1	3.7	-2.9
CCOC(=O)c1c(C)[nH]c(C(=O)N/N=C\c2ccccc2O)c1C	nt	25.3	37.2*	nt	8.8
CCn1nc(-c2ccccc2)nc2c(=O)n(C)c(=O)nc1-2	99.9*	31.2	10.7	94.9*	nt
CC1CCN(CCCNC(=O)C2CCC(CNS(=O)(=O)c3cccc4nsnc34)CC2)CC1 (centres undefined)	-0.3	51.3*	-0.9	-0.4	-23.7
NC(=O)c1cc([N+](=O)[O-])ccc1Nc1ccccc1	-1.7	nt	48.3*	0.3	-25.9
COc1ccc(OC)c2c1C(=O)c1ccccc1C2=O	15.9	4.6	nt	1.3	-13.2
Cc1cc(NC(=O)CSCC(=O)N2CCN(c3cccc(C(F)(F)F)c3)CC2)no1	-1.9	nt	nt	-0.2	-1.3
Cc1cc(Nc2ccccc2)nn1C(=O)c1ccccc1	-4.3	-13.1	238.5*	-6.8	-6.1
COc1ccc(NN=C(N=Nc2nc(C)cc(=O)[nH]2)c2ccccc2)cc1	-17.0	nt	nt	-14.1	nt
CC(C)c1nc(SCC(=O)NC2CCCCC2)c2ccccc2n1	0.5	10.2	1.5	4.1	3.4
CCn1cc(C(=O)NNC(=O)c2ccc(Cl)cc2)c(=O)c2ccc(C)nc21	3.4	52.1*	1.7	7.3	nt
Cn1c(=O)cc(OCC(=O)N2CCN(c3cccc(C(F)(F)F)c3)CC2)c2ccccc21	-0.5	-0.3	47.5*	2.9	-3.3
COC(=O)C1=C(C)N(Cc2ccccc2)C(=NCc2cc(OC)c(OC)c(OC)c2)NC1c1ccccc1 (centres undefined)	-12.7	nt	nt	-5.4	nt
Cc1ccc(N2CC(C(=O)NCCC(C)C)CC2=O)cc1 (centres undefined)	1.7	13.3	-0.1	-2.1	-10.4
Cc1cc(C)c(NS(=O)(=O)c2ccc3c(c2)NC(=O)CCS3)c(C)c1	3.4	5.7	-0.1	55.4	3.4
COc1ccc(S(=O)(=O)/N=C2\C=C(Nc3ccc(O)cc3)C(=O)c3ccccc32)cc1	nt	15.3	-1.3	nt	55.7*
Cc1ccc(CSc2nnc(-c3ccncc3)n2CC2CCCO2)cc1 (centres undefined)	3.9	13.2	53.7*	3.5	4.7
O=C(N/N=C/c1cc2ccccc2nc1Cl)/C(=C/c1cccs1)NC(=O)c1ccccc1	nt	51.6*	-0.4	nt	9.9
COCCCNC(=O)c1c(N)n(N=Cc2ccccn2)c2nc3ccccc3nc12	-16.3	nt	nt	13.2	nt
CC(=O)c1ccc(NC(=O)c2ccccc2Sc2ncnc3sc(C)c(C)c23)cc1	-0.4	10.5	1.5	6.0	7.0
CC[C@]12CCCN3CCc4c(n(c5ccccc45)[C@](O)(C(=O)OC)C1)C32 (some centres undefined)	4.4	nt	nt	11.5	nt
SMILES	ugtP null kill	VHR inh abs	PfHsp40 yeast	Sa RN4220 lethal	PrPC TRFRET
Nc1ccc(S(=O)(=O)Nc2cnc3c(Cl)cccc3n2)cc1	nt	nt	0.6	nt	-11.1
Cc1cccc(C(=O)NNC(=O)c2ccccc2)c1	1.2	1.5	-0.5	4.2	1.2
CN(C)c1ccc(/C=C/c2ccc3c4ccccc4ccc3[n+]2-c2ccccc2)cc1	97.9*	16.6	-0.3	97.8*	-7.3
COc1ccc(-c2cc(-c3ccc(C)cc3)n[nH]2)c(O)c1	-0.7	6.1	2.6	1.3	8.8
Cc1cccc(C(=O)NNC2=C(C(=O)C(F)(F)F)CCC2)c1O	98.3*	6.5	1.4	98.6*	-4.3
CC(C)NC(=S)NC(=O)c1ccc(-c2ccccc2)cc1	-19.2	21.9	59.5*	27.8	8.4
O=[N+]([O-])c1ccc(Cl)c(C=NN2CCN(Cc3ccccc3Cl)CC2)c1	1.1	nt	nt	-0.1	nt
CCC(=O)N1N=C(c2ccccc2)CC1c1ccccc1 (centres undefined)	3.3	6.4	-1.1	2.2	2.0
CC(NC(=O)C(C#N)=Cc1ccc(O)c(O)c1)c1ccccc1 (centres undefined)	-7.6	nt	nt	7.6	nt
Cc1sc2ncnc(N3CCC(C(=O)NNC(=O)c4ccccc4Cl)CC3)c2c1C	-0.6	53.3*	-0.9	0.2	4.4
O=C(O)C1=CC(c2ccc(Br)cc2)CC(OCCCCO)O1 (centres undefined)	0.6	nt	nt	9.6	nt
CCN(CC)CCOC(=O)c1ccc(NC(=O)/C=C/c2cccs2)cc1	12.1	-0.8	1.2	4.1	-14.5
O=Nc1c2nc3ccccc3n(O)c-2c2ccccc12	89.6*	15.4	-0.5	9.1	-52.5
CCC(C)Sc1cccc(-c2nc3cnccn3c2NC2CCCCC2)c1 (centres undefined)	1.9	nt	40.0*	-19.1	4.8
Cc1ccc(S(=O)(=O)c2nc(S(C)(=O)=O)sc2N2CCN(C)CC2)cc1	1.6	55.5*	-0.9	-2.5	-1.0
COC(=O)C1=C(c2ccc(F)cc2F)CC2CCC1N2C(=O)N1CCCC1 (centres undefined)	-3.8	nt	nt	4.2	nt
O=C(Nc1nnc(-c2ccccc2)o1)c1ccc(Cl)cc1	99.2*	0.1	251.6*	96.0*	-3.8
O=C(NCc1cccc(Cl)c1)c1ccc2nc[nH]c2c1	1.7	55.6*	-1.4	3.6	9.0
CC(C)c1cc(C(=O)OCC(=O)NC(=O)NCc2ccco2)c(O)c(C(C)C)c1	93.6*	11.0	-0.3	-7.4	5.7
C(=N\NC1=Nc2cccc3cccc1c23)/c1ccccn1	nt	17.4	326.9*	nt	3.3
COC(=O)CCCC(=O)N1CCC(n2nccc2NC(=O)CCOc2ccccc2)CC1	-2.0	89.4	-0.4	1.6	-3.0
COc1ccc(C)cc1NC(=O)CSc1nnc(COc2ccc(Cl)cc2)n1Cc1ccco1	-26.2	0.8	48.1*	-3.5	8.9
COc1ccc(OC)c(C=NN(CCC#N)C2=NS(=O)(=O)c3ccccc32)c1	-0.8	nt	nt	3.8	nt
CCOc1cc(C=NO)cc(Br)c1OCc1ccc(Cl)cc1	90.9*	nt	nt	-7.7	nt
O=C(O)c1ccc(N/N=C/C2=C(N3CCOCC3)C(=C\c3ccccc3)/CC2)cc1	nt	-2.7	273.4*	nt	-4.6
Cc1cc(=O)oc(C)c1C(=O)n1nc(C)c2c1CC1C2C1(C)C (centres undefined)	6.7	nt	nt	10.2	nt
c1ccc(C[n+]2c(-c3ccccc3)csc2Nc2ccccc2)cc1	85.2*	14.7	-1.0	-9.7	-2.2
O=[N+]([O-])c1cc(Cl)cc(/C=N/NC(=S)Nc2ccc(S(=O)(=O)N3CCOCC3)cc2)c1O	nt	20.1	449.3*	nt	-7.0
CCCN1CCN(C(=O)c2ccc(CS(=O)c3ccc(Cl)cc3)o2)CC1 (centres undefined)	11.3	56.7*	0.0	2.8	-1.9
